Here are results for nine compounds from PubChem BioAssay.

Activity calls are given as the source filed them.

For assay [1], the system named is PRMT1 (protein arginine N-methyltransferase 1). The experiment in a line: PRMT1 binders on small-molecule microarrays, primary screen, biochemical, small-molecule microarray, 635 nm fluorescence (AID 1088).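 Further: binding of Prmt1 protein to compounds spotted on small-molecule microarray slides.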 To be noted: small-molecule microarray binding, higher = more signal.
Assay [2] can be described thus: yeast growth modulation, basal conditions, primary screen, YJM789 clinical isolate, OD600, 24 h (AID 1089).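 Further: growth of clinical yeast isolate S. cerevisiae YJM 789 seeded 1000 cells per well; test concentration not given here.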 To be noted: S. cerevisiae YJM789 growth, higher = more signal, called active from +8 up or from −8 down.
Assay [3] can be described thus: fission yeast growth modulation, primary screen, strain 972, OD600, 24 h, no modulator (AID 1090).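 Further: basal condition with compound alone and no growth modifier present; test concentration not given here.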 The settings on record: S. pombe 972 growth, higher = more signal, called active from +8 up or from −8 down.
A short description of assay [4]: S. cerevisiae growth modulation with rapamycin, primary screen, strain BY4716, OD600, 96 h (AID 1091). Further: test concentration not given here. The settings on record: higher = more signal, called active from +8 up or from −8 down.
Assay [5] addresses Torsin-1A-interacting protein 2 (Homo sapiens) (UniProt Q8NFQ8). The experiment in a line: LULL1 binders on small-molecule microarray, primary screen, cell lysate, human LULL1 lysate, 635/667 nm fluorescence (AID 1092).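 Further: probe is lysate of COS7 cells overexpressing human LULL1; score merges per-feature 667 nm fluorescence with signal-to-noise.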 To be noted: hLULL1 lysate binding, 635 nm fluorescence, higher = more signal.
Assay [6] is described as follows: E. coli growth modulation, two-sided OD650, primary screen, E. coli filamentation project, strain DRC41, 24 h (AID 1093).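 Further: MC1000 strain lacking acrAB efflux and sulA so SOS filamentation is blocked; test concentration not given here.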 The settings on record: OD650, 24 h, higher = more signal, called active from +8 up or from −8 down.
The nature of assay [7]: small-molecule microarray binders of probe aLefty2, primary screen, biochemical, biotinylated probe, 635/667 nm fluorescence (AID 1094).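 Further: score merges spot fluorescence near 667 nm with spot signal-to-noise ratio.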 To be noted: higher = more signal.
Assay [8] deals with Noggin (protein binding on small-molecule microarray). The assay is described as follows: Noggin binders on small-molecule microarray, primary screen, biochemical, 635/667 nm fluorescence (AID 1095).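 Further: score merges 667 nm feature fluorescence with signal to noise over triplicate slides.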 To be noted: 635 nm fluorescence, higher = more signal.
The target in assay [9] is Neurogenic locus notch homolog protein 3 (Homo sapiens) (UniProt Q9UM47). The assay is described as follows: NOTCH3 binders on small-molecule microarray, primary screen, biochemical, 635/667 nm fluorescence (AID 1096). To be noted: NOTCH3 binding, 635 nm fluorescence, higher = more signal.
Assay [10] can be described thus: small-molecule microarray binders of probe aEGFR, primary screen, biochemical, biotinylated probe, 635/667 nm fluorescence (AID 1097).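 Further: probe is a biotinylated anti-EGFR antibody binding compounds printed on slides; score combines fluorescence near 667 nm and signal to noise of each spot.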 To be noted: higher = more signal.
For assay [11], the system named is Plasmodium falciparum Sir2 (PF13_0152, Sir2A). The assay is described as follows: pfSir2 binders on small-molecule microarrays, primary screen, biochemical, small-molecule microarray, 635 nm fluorescence (AID 1098).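 Further: score merges spot fluorescence intensity with its signal-to-noise ratio.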 The settings on record: small-molecule microarray binding, fluorescence 635 nm; higher = more signal.
Assay [12] is described as follows: small-molecule microarray binders of probe aDKK1, primary screen, biochemical, biotinylated probe, 635/667 nm fluorescence (AID 1099).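 Further: score merges 667nm spot fluorescence with signal to noise across triplicate slides; reference of the scale not given here.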 To be noted: higher = more signal.
Assay [13] can be described thus: small-molecule microarray binders of probe aCHRDL2, primary screen, biochemical, biotinylated probe, 635/667 nm fluorescence (AID 1100). To be noted: higher = more signal.
Assay [14] in a line: splicing luciferase reporter signal modulators, primary screen, spliceosome inhibition project, cell-based, HEK293, splice +/- reporter (AID 1101).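 Further: HEK293 cells carrying a splicing-competent luciferase reporter gene; test concentration not given here.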 The settings on record: luminescence, 24 h, higher = more signal, called active from +8 up or from −8 down.
Assay [15] deals with Fibroblast growth factor 10 (Homo sapiens) (UniProt O15520). The experiment in a line: FGF10 binders on small-molecule microarrays, primary screen, biochemical, small-molecule microarray, 635 nm fluorescence (AID 1102). The settings on record: FGF10 binding, fluorescence 635 nm, higher = more signal.
The subject of assay [16] is glycogen synthase kinase-3 (GSK3A per assay name; protocol says GSK3B). The assay is described as follows: GSK3 binders on small-molecule microarrays, primary screen, biochemical, small-molecule microarray, 635 nm fluorescence, GSK3A (AID 1103). Further: the record names both GSK3A and GSK3B. To be noted: small-molecule microarray binding, fluorescence 635 nm; higher = more signal.
In assay [17] the target is Epidermal growth factor receptor (Homo sapiens) (UniProt P00533). The assay is described as follows: EGFR binders on small-molecule microarrays, primary screen, biochemical, small-molecule microarray, 635 nm fluorescence (AID 1104).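 Further: score merges 667 nm emission intensity with spot signal to noise over triplicate slides.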 To be noted: EGFR binding, higher = more signal.
In assay [18] the target is Follistatin-related protein 3 (Homo sapiens) (UniProt O95633). The experiment in a line: FSTL3 binders on small-molecule microarrays, primary screen, biochemical, small-molecule microarray, 635 nm fluorescence (AID 1105).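 Further: score merges emission near 667 nm and signal to noise per printed spot across three slides.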 To be noted: FSTL3 binding, higher = more signal.
The target of assay [19] is Dickkopf-related protein 1 (Homo sapiens) (UniProt O94907). The assay is described as follows: DKK1 binders on small-molecule microarrays, primary screen, biochemical, small-molecule microarray, 635 nm fluorescence scan (AID 1106).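 Further: score merges emission near 667 nm with signal to noise over three replicate slides.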 To be noted: DKK1 binding, higher = more signal.
Assay [20] deals with Inhibin beta A chain (activin A). The experiment in a line: INHBA (activin A) binders on microarrays, primary screen, biochemical, small-molecule microarray, 635 nm fluorescence scan (AID 1107).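 Further: mouse activin A protein probed at 4.33 µg/mL on printed slides; score merges bound-protein fluorescence near 667 nm with spot signal-to-noise.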 To be noted: small-molecule microarray binding, higher = more signal.

Sequence of Fibroblast growth factor 10 (Homo sapiens) (O15520 whole entry, looked up): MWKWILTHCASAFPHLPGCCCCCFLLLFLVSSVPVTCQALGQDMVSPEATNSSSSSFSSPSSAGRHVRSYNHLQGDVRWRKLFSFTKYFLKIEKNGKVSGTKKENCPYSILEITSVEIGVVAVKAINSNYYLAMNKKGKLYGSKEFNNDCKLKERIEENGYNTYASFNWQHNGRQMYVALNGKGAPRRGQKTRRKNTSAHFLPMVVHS
Sequence of Neurogenic locus notch homolog protein 3 (Homo sapiens) (Q9UM47 whole entry, looked up): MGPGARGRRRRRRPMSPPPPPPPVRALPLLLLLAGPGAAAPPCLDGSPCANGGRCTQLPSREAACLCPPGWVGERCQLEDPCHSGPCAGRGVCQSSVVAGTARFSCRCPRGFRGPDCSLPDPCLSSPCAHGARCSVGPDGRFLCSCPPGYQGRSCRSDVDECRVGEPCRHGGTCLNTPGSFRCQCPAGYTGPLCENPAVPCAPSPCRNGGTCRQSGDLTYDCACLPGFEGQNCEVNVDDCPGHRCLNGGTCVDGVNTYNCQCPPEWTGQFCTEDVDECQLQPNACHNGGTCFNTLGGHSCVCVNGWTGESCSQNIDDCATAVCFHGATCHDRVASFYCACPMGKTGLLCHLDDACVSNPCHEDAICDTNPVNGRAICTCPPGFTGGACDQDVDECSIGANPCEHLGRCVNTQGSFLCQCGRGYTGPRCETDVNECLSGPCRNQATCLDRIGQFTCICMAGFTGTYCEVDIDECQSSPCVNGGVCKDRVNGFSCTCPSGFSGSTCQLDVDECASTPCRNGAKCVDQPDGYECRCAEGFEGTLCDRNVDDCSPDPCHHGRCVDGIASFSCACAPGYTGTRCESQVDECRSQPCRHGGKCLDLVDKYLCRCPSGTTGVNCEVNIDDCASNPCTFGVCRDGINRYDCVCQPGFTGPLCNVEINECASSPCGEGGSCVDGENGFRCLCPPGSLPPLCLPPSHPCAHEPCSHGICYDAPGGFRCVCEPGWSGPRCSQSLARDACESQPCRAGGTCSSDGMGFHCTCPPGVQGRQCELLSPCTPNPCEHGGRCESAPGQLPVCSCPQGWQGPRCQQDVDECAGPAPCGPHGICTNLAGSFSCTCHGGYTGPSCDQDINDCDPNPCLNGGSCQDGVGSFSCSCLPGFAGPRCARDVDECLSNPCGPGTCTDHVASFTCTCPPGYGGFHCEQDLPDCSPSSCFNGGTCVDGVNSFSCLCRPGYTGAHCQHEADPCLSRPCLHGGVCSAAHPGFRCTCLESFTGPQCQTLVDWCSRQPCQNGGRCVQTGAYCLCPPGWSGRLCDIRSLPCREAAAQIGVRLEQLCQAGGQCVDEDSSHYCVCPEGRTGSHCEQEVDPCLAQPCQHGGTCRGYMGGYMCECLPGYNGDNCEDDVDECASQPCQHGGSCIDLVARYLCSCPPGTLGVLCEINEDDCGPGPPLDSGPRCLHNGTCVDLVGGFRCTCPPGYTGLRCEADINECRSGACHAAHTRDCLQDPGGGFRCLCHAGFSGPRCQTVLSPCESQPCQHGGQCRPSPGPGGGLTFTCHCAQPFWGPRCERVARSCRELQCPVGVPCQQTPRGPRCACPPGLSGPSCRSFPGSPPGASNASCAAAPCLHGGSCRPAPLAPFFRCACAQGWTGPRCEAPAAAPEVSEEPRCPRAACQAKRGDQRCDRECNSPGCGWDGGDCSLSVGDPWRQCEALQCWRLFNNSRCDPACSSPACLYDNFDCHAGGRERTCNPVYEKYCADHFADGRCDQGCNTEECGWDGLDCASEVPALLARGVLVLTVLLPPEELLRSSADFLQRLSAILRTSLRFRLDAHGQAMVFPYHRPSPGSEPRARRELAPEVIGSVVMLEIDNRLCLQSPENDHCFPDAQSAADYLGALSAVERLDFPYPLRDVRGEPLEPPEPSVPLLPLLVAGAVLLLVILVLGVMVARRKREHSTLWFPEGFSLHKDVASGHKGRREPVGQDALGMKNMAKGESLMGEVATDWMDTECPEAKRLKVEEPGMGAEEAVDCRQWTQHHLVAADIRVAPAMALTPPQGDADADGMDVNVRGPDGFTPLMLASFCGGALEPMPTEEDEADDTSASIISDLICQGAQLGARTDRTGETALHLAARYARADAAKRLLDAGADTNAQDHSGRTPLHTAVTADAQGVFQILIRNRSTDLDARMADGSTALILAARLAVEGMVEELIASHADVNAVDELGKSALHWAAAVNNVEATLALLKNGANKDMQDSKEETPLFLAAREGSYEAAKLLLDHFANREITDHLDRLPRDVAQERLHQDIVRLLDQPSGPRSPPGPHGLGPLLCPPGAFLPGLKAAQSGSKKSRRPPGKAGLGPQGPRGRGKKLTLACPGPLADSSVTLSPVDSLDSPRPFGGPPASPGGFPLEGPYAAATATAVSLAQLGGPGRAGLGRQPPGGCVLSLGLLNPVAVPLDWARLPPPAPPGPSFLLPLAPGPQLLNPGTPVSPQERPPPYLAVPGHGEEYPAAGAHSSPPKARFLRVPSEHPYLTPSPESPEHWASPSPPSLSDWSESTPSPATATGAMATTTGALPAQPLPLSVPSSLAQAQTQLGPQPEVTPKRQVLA
Sequence of Dickkopf-related protein 1 (Homo sapiens) (O94907 whole entry, looked up): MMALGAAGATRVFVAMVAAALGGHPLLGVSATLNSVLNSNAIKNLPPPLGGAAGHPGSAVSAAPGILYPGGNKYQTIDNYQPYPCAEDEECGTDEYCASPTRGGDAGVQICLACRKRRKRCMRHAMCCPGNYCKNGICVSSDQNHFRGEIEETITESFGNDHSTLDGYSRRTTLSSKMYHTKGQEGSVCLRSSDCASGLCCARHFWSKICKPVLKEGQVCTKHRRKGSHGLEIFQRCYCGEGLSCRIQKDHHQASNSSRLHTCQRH
Sequence of Epidermal growth factor receptor (Homo sapiens) (P00533 whole entry, looked up): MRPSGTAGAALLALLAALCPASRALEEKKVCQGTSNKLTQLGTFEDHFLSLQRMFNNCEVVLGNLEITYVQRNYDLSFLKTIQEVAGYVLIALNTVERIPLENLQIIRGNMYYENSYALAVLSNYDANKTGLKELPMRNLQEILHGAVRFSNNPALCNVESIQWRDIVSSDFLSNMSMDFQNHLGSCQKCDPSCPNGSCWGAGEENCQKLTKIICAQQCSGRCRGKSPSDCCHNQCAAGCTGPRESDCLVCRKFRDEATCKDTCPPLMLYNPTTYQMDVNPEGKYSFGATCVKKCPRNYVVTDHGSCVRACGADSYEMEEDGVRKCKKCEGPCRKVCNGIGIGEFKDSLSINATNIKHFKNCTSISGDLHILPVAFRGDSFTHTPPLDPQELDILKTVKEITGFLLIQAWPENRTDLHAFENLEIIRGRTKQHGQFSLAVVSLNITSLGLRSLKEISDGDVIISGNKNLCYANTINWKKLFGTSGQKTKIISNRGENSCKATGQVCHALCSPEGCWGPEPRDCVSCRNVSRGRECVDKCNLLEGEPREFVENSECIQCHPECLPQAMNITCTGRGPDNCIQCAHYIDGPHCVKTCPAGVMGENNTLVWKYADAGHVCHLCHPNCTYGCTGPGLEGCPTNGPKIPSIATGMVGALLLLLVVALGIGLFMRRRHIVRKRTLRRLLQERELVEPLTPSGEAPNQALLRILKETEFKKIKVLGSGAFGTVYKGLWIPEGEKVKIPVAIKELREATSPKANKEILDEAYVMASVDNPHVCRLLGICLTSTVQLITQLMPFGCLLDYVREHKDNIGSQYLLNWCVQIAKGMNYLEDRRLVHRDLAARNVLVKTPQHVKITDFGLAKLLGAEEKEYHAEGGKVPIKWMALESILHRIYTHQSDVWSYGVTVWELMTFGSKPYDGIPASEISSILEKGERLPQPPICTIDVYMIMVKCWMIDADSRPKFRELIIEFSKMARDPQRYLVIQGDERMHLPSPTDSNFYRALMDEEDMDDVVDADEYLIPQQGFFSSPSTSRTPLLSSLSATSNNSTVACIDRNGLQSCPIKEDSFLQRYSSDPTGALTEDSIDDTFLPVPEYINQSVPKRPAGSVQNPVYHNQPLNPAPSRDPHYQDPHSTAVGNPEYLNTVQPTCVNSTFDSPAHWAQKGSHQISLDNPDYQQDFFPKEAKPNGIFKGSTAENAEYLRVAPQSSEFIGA
Sequence of Follistatin-related protein 3 (Homo sapiens) (O95633 whole entry, looked up): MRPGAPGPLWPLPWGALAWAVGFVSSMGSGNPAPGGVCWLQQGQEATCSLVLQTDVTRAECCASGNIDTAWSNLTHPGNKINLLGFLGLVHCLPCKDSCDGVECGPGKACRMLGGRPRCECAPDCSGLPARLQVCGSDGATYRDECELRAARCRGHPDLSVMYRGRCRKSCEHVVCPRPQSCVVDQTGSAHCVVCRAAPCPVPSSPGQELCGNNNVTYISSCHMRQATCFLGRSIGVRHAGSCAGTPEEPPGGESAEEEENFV
Sequence of Torsin-1A-interacting protein 2 (Homo sapiens) (Q8NFQ8 whole entry, looked up): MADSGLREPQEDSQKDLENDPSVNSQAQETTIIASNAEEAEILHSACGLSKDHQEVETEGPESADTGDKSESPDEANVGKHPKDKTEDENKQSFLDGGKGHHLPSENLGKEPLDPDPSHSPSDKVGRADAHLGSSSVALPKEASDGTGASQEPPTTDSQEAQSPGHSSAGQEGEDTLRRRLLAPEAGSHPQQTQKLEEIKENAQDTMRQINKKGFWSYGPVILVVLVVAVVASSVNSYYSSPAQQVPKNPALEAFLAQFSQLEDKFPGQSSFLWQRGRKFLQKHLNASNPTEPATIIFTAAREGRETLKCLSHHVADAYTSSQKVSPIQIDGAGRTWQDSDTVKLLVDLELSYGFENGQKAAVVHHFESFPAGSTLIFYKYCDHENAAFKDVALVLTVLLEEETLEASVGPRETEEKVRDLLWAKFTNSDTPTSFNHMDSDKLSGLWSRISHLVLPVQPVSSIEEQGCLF

As for `Cc1ccc(S[C@]2(C(=O)NCC(F)(F)F)CC(=O)N(C3Cc4ccccc4C3)[C@@H]2c2ccc(CO)cc2I)cc1`, the composite z-score in [1] was -0.535; in assay [5], 1.18; in assay [7] it was 0.157; in assay [8], -0.883; in assay [9], -1.08; in [10] it was -0.255. For the same compound, the composite z-score in assay [11] was 1.08; in assay [12], 0.599; in assay [13] it was 1.19; in assay [15] it was -1.02; in assay [16], -1.3; in [17], -1.51. Further, the composite z-score was -1 in assay [18], -2.11 in [19] and 0.554 in assay [20]. The z-score in [2] is 0.0775 (inactive); in assay [3], -0.967 (inactive); in assay [4] it was 1.81 (inactive); in assay [6], -0.701 (inactive); in [14], -0.426 (inactive).
On to `COCCOC(=O)N1C(=O)[C@@]2(c3ccccc31)[C@H](C(=O)N1CCCCCCC1)[C@H]1C(=O)O[C@H](c3ccccc3)[C@H](c3ccccc3)N1[C@@H]2c1ccccc1OCCO`, for which the composite z-score in [1] came to 1.53; in assay [5], 3.61; in assay [7], 1.67; in assay [8], 0.785; in assay [9], 1.06; in assay [10], 1.03. Moreover, the composite z-score in [11] came to 1.72; in [12], 2.76; in [13] it was 1.66; in assay [15], 1.09; in [16], 1.29; in assay [17], 1. Also, the composite z-score in [18] was found to be 1.52; in assay [19], 1.5; in [20], 2.02. Further, the z-score in [2] is 0.749 (inactive); in [3] it was 0.238 (inactive); in assay [4] it was 5.75 (inactive); in assay [6], -0.737 (inactive); in [14], -0.0563 (inactive).
For `CO[C@H]1O[C@H](CO)[C@@H](OC(=O)Nc2cccc(F)c2)[C@H](OC(=O)Nc2ccccc2-c2ccccc2)[C@@H]1OC(=O)Nc1ccccc1-c1ccccc1`, the composite z-score in assay [1] is 1.55; in assay [5], 3.34; in assay [7], 0.134; in assay [8], 0.615; in [9], 1.05; in assay [10], -0.013. For the same compound, the composite z-score in [11] was determined as 1.13; in assay [12], 0.568; in assay [13], 0.74; in assay [15] it was 1.17; in assay [16], 0.673; in assay [17], 0.407. The composite z-score stood at 1.11 in [18], 0.198 in assay [19] and 0.434 in assay [20]. Besides, the z-score was 2.1 (inactive) in assay [2]; 1.88 (inactive) in assay [3]; -1.23 (inactive) in [4]; 0.675 (inactive) in [6]; 1.54 (inactive) in [14].
In the case of `NC(=O)[C@]1(Cc2ccccc2)N=C(c2ccc(OCCCO)cc2)O[C@@H]1c1ccccc1`, the composite z-score is 0.588 in assay [1]; 3.54 in assay [5]; 0.0781 in [7]; -0.165 in assay [8]; 0.658 in assay [9]; 0.0182 in assay [10]. Besides, the composite z-score in [11] is 0.647; in [12], 1.2; in assay [13] it was 0.751; in assay [15] it was 0.61; in assay [16] it was 0.0914; in [17], -0.722. Moreover, the results for the composite z-score in [18], in [19] and in [20] were -0.144, -0.109 and 0.558, respectively. In addition, the z-score is -0.94 (inactive) in [2]; -1.17 (inactive) in assay [3]; -0.314 (inactive) in [4]; -0.351 (inactive) in assay [6]; -0.072 (inactive) in [14].
Regarding `C=CC[C@]1(C(=O)NCCN2CCOCC2)N=C(c2ccc(OCCCO)cc2)O[C@H]1c1ccccc1N=[N+]=[N-]`, the composite z-score in [1] is 1.58; in assay [5], 3; in [7], 0.432; in assay [8] it was 0.0879; in [9], 0.991; in assay [10] it was 0.509. For the same compound, the composite z-score in assay [11] was 0.529; in assay [12], 1.22; in assay [13], 1.31; in assay [15] it was 1.08; in [16], 0.287; in assay [17] it was 0.327. Moreover, the composite z-score stood at 1.05 in [18], 0.283 in assay [19] and 1.6 in assay [20]. For the same compound, the z-score is -0.941 (inactive) in [2]; -1.41 (inactive) in assay [3]; -0.523 (inactive) in assay [4]; 1.74 (inactive) in assay [6]; -0.448 (inactive) in assay [14].
In the case of `CC(C)(C)OC(=O)CC[C@@]1(C(=O)NCC(O)CO)N=C(c2ccc(OCCCO)cc2)O[C@@H]1c1ccccc1` (stereo not given in full), the composite z-score in [1] is 1.46; in [5], 3.77; in [7], 0.0689; in assay [8] it was -0.364; in assay [9], 0.356; in assay [10] it was -0.071. The composite z-score in assay [11] is 0.317; in assay [12], 0.652; in assay [13], 0.811; in assay [15] it was 0.989; in assay [16], 0.0733; in assay [17] it was -1.19. The composite z-score in assay [18] is -0.583; in [19] it was -0.693; in [20], 0.203. Moreover, the z-score was 0.531 (inactive) in [2]; 0.18 (inactive) in assay [3]; 0.375 (inactive) in assay [4]; -0.103 (inactive) in [6]; -0.658 (inactive) in [14].
As to `O=c1cccc(-c2ccccc2)o1`, the composite z-score in [1] is -0.159; in assay [5], -0.568; in assay [7] it was -0.18; in [8], -0.124; in [9], -0.435; in assay [10], -0.136. The composite z-score is 0.906 in assay [11]; -0.196 in [12]; -0.186 in assay [13]; 0.421 in assay [15]; 0.211 in [16]; -0.648 in assay [17]. Further, the composite z-score in assay [18] is -0.337; in assay [19] it was -0.1; in assay [20] it was 1.4. For the same compound, the z-score is -1.42 (inactive) in assay [2]; -3.79 (inactive) in [3]; -0.482 (inactive) in assay [4]; -0.528 (inactive) in assay [6]; 0.92 (inactive) in assay [14].
`CCCCC(=C=CC[C@H](O)c1ccccc1OCCO)C[C@H](O)c1cc(Cl)cc(Cl)c1O`: the composite z-score was 1.1 in assay [1]; 1.3 in [5]; -0.118 in assay [7]; 0.453 in [8]; 0.224 in assay [9]; -0.163 in assay [10]. In addition, the composite z-score in assay [11] is 1.26; in assay [12] it was 0.0947; in assay [13] it was 0.0444; in [15], 0.345; in assay [16], 0.24; in assay [17], -0.619. In addition, the composite z-score in assay [18] is 0.179; in [19], -0.429; in assay [20], 0.796. For the same compound, the z-score in assay [2] is 0.906 (inactive); in [3], -1.33 (inactive); in assay [4] it was 0.32 (inactive); in assay [6] it was -0.144 (inactive); in [14], 0.23 (inactive).
With `CCCC[C@@H]1C[C@H]1[C@@H](NC(=O)c1ccccc1)c1ccc(-c2ccccc2)cc1`, the composite z-score was 0.409 in assay [1]; 2.3 in [5]; -0.12 in assay [7]; 0.364 in [8]; 0.496 in [9]; -0.117 in assay [10]. The composite z-score in assay [11] is -0.616; in assay [12], -0.0102; in assay [13] it was 0.754; in assay [15], 0.0096; in assay [16], -0.372; in [17], 0.0518. Also, the composite z-score in [18] was 0.12; in assay [19] it was 0.228; in assay [20], 0.715. For the same compound, the z-score in assay [2] is -2.02 (inactive); in [3], 0.256 (inactive); in [4], 2.7 (inactive); in [6], -0.947 (inactive); in assay [14], -3.53 (inactive).
